From the supplement of paper PMC10338343
± gives the standard deviation.

These sequences were tested on EfPiwi piRISC loaded with L1MC piRNA (26 nt) (assay: pre-steady-state target cleavage rate (min^-1); auxiliary factor: none (no Gtsf1); guide: L1MC piRNA 5'p-UAACUAAAUACUAUGCAAGCUGUAGG; MIWI and MILI are mouse PIWI proteins and EfPiwi is from a freshwater sponge; tags in brackets are library labels; higher = faster piRNA-guided slicing of the target).
Description: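 Cleave-'n-Seq: a library of target RNAs (target site in constant flanks) at […] was incubated with 1 nM active freshwater sponge Ephydatia fluviatilis Piwi piRISC (synthetic 5'-monophosphorylated piRNA guide) with or without 500 nM EmGtsf1 at 33 °C for 1 min to 16 h. Uncleaved targets were sequenced and the pooled three trials fitted to a burst-and-steady-state model to give the pre-steady-state cleavage rate (min^-1). Sequence is the target site only. Fits with R² ≤ 0 are excluded.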

pre-steady-state target cleavage rate, 0.00448 ± 0.0039:
UCCUGGAUGAGCUUGCAUAGUACUUAGUUA

pre-steady-state target cleavage rate, < 0.0001:
UCCUGGAUGAGCUUGCAUAGAUUUUAGUAA
UCCUGGAUGUCGAACGAAAGUUUUUAGUUA
UCCUGGAUCAGCUUCGUUAGUAUUUUCAAA
UCCUGCUACAGCUUGCAUAGUAUUUAGCUA
UCCUGGAUGUCGAAGCAUAGUUUUUAGAUA
UCCUGGAUGUCGAACGUUAGUUUAUAGUUA
UCCUGGAUGUCGAUGGAUAGAAUUUAGUUA
UCCUGGAUGUCGAAGCAUAGUAUUUUGAUA
UCCUGGAUGUCGAUGCAUAGUAUUUACAAA
UCCUGGAUGUCGUUGCAUAGUAUAUAGAUA
UCCUGGAUGUGCUUGCAUACAUUUUAGUAA
UCCUGGAUGUCGAACGAUACUAUUUAGAUA
UCCUGGAUGUCGAAGAAUAGUAUUUAGUUA
UCCUGGAUCAGCUUGGAUACUAUUUAGUUA
UCCUGGAUGUCGUUGCAUAGUAUUUUCAAA [g6:g18:cont:t1A]
UCCUGGAUGUCGAAGCAUAGUAUUUAGUCA
UCCUGGAUGUCGAACGUUUGUAAUUAGUUA
UCCUGGAUGUCGAACGUUAGUAAUUAGUAA
UCCUGGAUGUCGAACCUUAGUAUUUAGUUA
UCCUGGAUGUCGAACCCUAGUAUUUAGUUA
UCCUGGAUGUCGUUACAUAGUAUUUAGUUA
UCCUCCUACAGCUUGCAAUCUAUUUUCAAA
UCCUGGAUGUCGAAGCAUAGUAUUUAGGUA
UCCUGGAACAGCUUCCAUAGUAUUUACUUA
UCCUGGAUGUCGAACGUAUGAAUUUAGAUA
UCCUGGAUCAGCUUGGAUAGUAUUUACAAA
UCCUCCUACAGCUUGCAUAGUAUUGUAGUUA
UCCUGGAUGUCCUUCGAUAGUAUUUAGUUA
UCCUGGAUGUGCAUGCAUAGUAUUUAGAUA
UCCUGGAUCAGCAACCAUAGUAUUUUCAAA
UCCUGGAUGUCGAACCAUAGUAUUUCAGUUA
UCCUGGAUCAGGUUGCAUAGUAUUUUCAAA
UCCUGCUACAGCUUGCAUAGAAUUUUCAAA

pre-steady-state target cleavage rate, 0.00536 ± 0.0048:
UCCUGGAUCAGCUUGCAUAUUAUUUAGUUA

pre-steady-state target cleavage rate, 0.00468 ± 0.0038:
UCCUGGAUCAGCUUGCAUAGUACUUUAGUUA

pre-steady-state target cleavage rate, 0.0241 ± 0.0099:
UCCUGGAUCUGCUUGCAUAGUAAUUAGUUA

pre-steady-state target cleavage rate, 0.0128 ± 0.0056:
UCCUGGAUGAGCUUGCAUAGUCUUUAGUUA

pre-steady-state target cleavage rate, 0.00555 ± 0.0052:
UCCUGGUACAGCUUGCAUAGUAUUUAAGUUA

pre-steady-state target cleavage rate, 0.00791 ± 0.0048:
UCCUGGAACAGCUUGCAUCGUAUUUAGUUA
